Data on 34 compounds can be found in PubChem BioAssay (Tox21).

Records with an inconclusive call do not appear. Active and inactive are the calls of the source. Unless noted, the call rests on the fitted dose curve; in most records, active means well fitted curve in the direction sought with a large enough effect in the repeat runs; inconclusive means weak or mixed curves; inactive means no such curve, though single readings can be large; an effect the other way counts as inactive or inconclusive.

A short description of assay [1]: qHTS assay to identify small molecule agonists of the peroxisome proliferator-activated receptor delta (PPARd) signaling pathway - cell viability counter screen (AID 743211). Further: nearly all actives have a fitted effect of over 55% in size. Further: potency means the concentration at half of the fitted maximal effect. An outline of the steps: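 In the same wells used for beta-lactamase reporter measurement, cytotoxicity is scored by CellTiter-Glo. HEK293H PPARd-bla cells receive compound for 17 h at 37C following a 5 h settling period.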
Background: In qHTS, concentration-response curves come from the screen itself.

For assay [2], the target named is Peroxisome proliferator-activated receptor delta (Homo sapiens) (UniProt Q03181). The assay is described as follows: qHTS assay to identify small molecule agonists of the peroxisome proliferator-activated receptor delta (PPARd) signaling pathway (AID 743212; calls by dose curve; further: potency means the concentration at half of the fitted maximal effect). In short, it runs like this:
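HEK293H PPARd-bla cells; 5 h preincubation 37 C/5% CO2; compound (DMSO) 37 C; LiveBLAzer B/G FRET substrate 2 h RT; fluorescence intensity.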

Assay [3] can be described thus: qHTS assay to identify small molecule antagonists of the peroxisome proliferator-activated receptor delta (PPARd) signaling pathway - cell viability counter screen (AID 743213). Further: nearly all actives have a fitted effect of over 50% in size. An outline of the steps:
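PPARd-bla HEK293H cells (3000/well) got compound plus 300 nM L165041 agonist for 17 h at 37 C. Viability in the same wells came from CellTiter-Glo luminescence after 30 min at room temperature.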

Assay [4] deals with Bile acid receptor (Homo sapiens) (UniProt Q96RI1). Description: qHTS assay to identify small molecule antagonists of the farnesoid-X-receptor (FXR) signaling pathway (AID 743217; active means well fitted inhibition curve with a large enough effect in the signal ratio in the repeat runs, not every such curve was filed as active; the % refers to the signal ratio). In short, it runs like this: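 HEK 293T FXR-UAS-bla, 5000 cells/well; compound + CDCA 50 uM final; 16 h, 37 °C; B/G FRET substrate 2 h RT; fluorescence.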
Sequence of Bile acid receptor (Homo sapiens) (Q96RI1 whole entry, looked up): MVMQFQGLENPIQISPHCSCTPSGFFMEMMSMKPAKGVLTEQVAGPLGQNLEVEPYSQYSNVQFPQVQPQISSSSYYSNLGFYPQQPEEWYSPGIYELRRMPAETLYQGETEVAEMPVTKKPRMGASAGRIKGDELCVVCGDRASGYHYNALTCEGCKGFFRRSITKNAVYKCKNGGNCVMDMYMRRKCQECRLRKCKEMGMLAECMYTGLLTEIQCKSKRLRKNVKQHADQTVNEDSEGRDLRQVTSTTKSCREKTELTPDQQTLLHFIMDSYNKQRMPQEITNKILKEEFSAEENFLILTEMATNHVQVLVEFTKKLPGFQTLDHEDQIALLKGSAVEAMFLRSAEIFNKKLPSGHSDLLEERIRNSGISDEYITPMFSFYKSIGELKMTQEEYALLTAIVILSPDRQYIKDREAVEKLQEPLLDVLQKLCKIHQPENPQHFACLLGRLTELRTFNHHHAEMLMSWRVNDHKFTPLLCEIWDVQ
The nature of assay [5]: qHTS assay to identify small molecule agonists of the farnesoid-X-receptor (FXR) signaling pathway - cell viability counter screen (AID 743218). Further: nearly all actives have a fitted effect of over 45% in size. In short, it runs like this:
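HEK 293T FXR-bla cells; 5 h pre-incubation, 16 h compound exposure at 37 C; LiveBLAzer substrate 2 h RT, then CellTiter-Glo 30 min RT, luminescence.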

Assay [6] addresses Bile acid receptor (Homo sapiens) (UniProt Q96RI1). The assay is described as follows: qHTS assay to identify small molecule agonists of the farnesoid-X-receptor (FXR) signaling pathway (AID 743220; active means well fitted activation curve with a large enough effect in the signal ratio in the repeat runs, not every such curve was filed as active; the % refers to the signal ratio). In short, it runs like this:
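Beta-lactamase reporter under UAS control in GeneBLAzer FXR HEK 293T cells (5000/well) measured with LiveBLAzer FRET substrate after 2 h at room temperature. Compound exposure lasted 16 h at 37C.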

A short description of assay [7]: qHTS assay to identify small molecule antagonists of the farnesoid-X-receptor (FXR) signaling pathway - cell viability counter screen (AID 743221; active means well fitted cell-killing curve with a large enough effect in the repeat runs, not every such curve was filed as active; further: nearly all actives have a fitted effect of over 50% in size). An outline of the steps: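 Here viability was scored by luminescence after CellTiter-Glo addition to wells already read for beta-lactamase. Prior treatment: compound plus CDCA (50 uM final), 16 h, 37 C, HEK 293T FXR-bla cells.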

Assay [8] addresses Vitamin D3 receptor (Homo sapiens) (UniProt P11473). Description: qHTS assay to identify small molecule agonists of the vitamin D receptor (VDR) signaling pathway (AID 743222; calls by dose curve). An outline of the steps:
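VDR-bla cells, 2,000/well; 4 h preincubation 37C; cpd (DMSO) 16 h; LiveBLAzer B/G substrate 2 h RT; fluorescence intensity read.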

The target is the same in assay [9]. The assay is described as follows: qHTS assay to identify small molecule antagonists of the vitamin D receptor (VDR) signaling pathway (AID 743223; active means well fitted inhibition curve with a large enough effect in the signal ratio in the repeat runs, not every such curve was filed as active; the % refers to the signal ratio; further: potency means the concentration at half of the fitted maximal effect). An outline of the steps: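 Inhibition of agonist-driven VDR signalling is scored in VDR-bla cells: 3 nM final 1alpha,25-dihydroxyvitamin D3 plus compound, 16 h at 37C, then beta-lactamase detection by FRET substrate fluorescence after 2 h.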

Assay [10] deals with Peroxisome proliferator-activated receptor delta (Homo sapiens) (UniProt Q03181). Description: qHTS assay to identify small molecule antagonists of the peroxisome proliferator-activated receptor delta (PPARd) signaling pathway (AID 743215; active means well fitted inhibition curve with a large enough effect in the signal ratio in the repeat runs, not every such curve was filed as active; the % refers to the signal ratio;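 further: cells stimulated with agonist L165041 at 300 nM final during compound exposure; series mostly up to about 62 µM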). An outline of the steps: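 Read-out is beta-lactamase FRET fluorescence, measured 2 h after substrate addition at room temperature. Beforehand, UAS-bla HEK293H cells carrying the PPARd reporter were exposed to compounds with L165041 at 300 nM final for 17 h at 37 C.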
Sequence of Peroxisome proliferator-activated receptor delta (Homo sapiens) (Q03181 whole entry, looked up): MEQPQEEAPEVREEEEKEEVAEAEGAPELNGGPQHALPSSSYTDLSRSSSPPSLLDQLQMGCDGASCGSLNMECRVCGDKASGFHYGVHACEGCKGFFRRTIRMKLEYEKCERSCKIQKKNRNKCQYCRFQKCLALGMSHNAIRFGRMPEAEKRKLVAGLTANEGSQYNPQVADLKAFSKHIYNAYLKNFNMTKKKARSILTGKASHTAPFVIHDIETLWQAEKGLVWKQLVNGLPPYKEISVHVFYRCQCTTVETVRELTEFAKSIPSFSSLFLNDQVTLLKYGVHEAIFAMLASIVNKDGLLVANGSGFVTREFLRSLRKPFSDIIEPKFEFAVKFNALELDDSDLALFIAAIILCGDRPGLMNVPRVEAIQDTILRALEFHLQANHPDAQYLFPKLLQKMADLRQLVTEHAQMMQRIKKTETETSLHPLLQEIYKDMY

Sequence of Vitamin D3 receptor (Homo sapiens) (P11473 whole entry, looked up): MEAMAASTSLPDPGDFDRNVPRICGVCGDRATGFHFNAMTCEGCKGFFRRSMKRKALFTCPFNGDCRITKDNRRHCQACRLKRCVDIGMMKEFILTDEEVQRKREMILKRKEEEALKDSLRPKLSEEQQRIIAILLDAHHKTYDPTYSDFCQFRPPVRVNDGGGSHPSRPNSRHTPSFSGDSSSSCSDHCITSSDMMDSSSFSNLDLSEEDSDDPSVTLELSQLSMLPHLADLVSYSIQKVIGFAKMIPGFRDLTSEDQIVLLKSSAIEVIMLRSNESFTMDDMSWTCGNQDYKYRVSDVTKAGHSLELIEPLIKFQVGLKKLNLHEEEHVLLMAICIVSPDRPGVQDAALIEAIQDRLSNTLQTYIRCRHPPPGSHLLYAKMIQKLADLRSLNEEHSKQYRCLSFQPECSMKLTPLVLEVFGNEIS

For `CCN(CC)CCNC(=O)COc1ccc(OC)cc1`, the Potency entry in [1], in assay [2], in [3], in [4], in assay [5] and in assay [6] was “inactive” in each case. Moreover, the Potency entry in assay [7], in [8] and in assay [9] was “inactive” throughout.

In the case of `COc1cc(C(=O)NCCCCCC(=O)O)cc(OC)c1OC`, the Potency entry in assay [1], in [2], in assay [3], in [5] and in assay [9] was “inactive” in each case.

For the compound `O=c1[nH]ncc2ccccc12`, the Potency entry in assay [1], in [2], in assay [3], in assay [10], in assay [5] and in [9] was “inactive” in each case.

As to `CCC(=O)C1CC(C(C)C)CC=C1C` (stereo not drawn), the Potency result in assay [1], in [2], in assay [3], in [5] and in assay [7] was “inactive” each time.

Take `CC(=O)c1cc2ccccc2s1`: the Potency entry in [1], in assay [2], in assay [3], in assay [4], in [5] and in assay [6] was “inactive” throughout. Also, the Potency result in assay [7] and in [9] was “inactive” in each case.

`CCC=CC#N`: the Potency entry in assay [1], in assay [2], in assay [3] and in assay [7] was “inactive” throughout.

For `O=C1c2ccccc2C(=O)N1CCc1noc(-c2ccc(CN3CCCCCC3)s2)n1`, the Potency entry in assay [1], in assay [2], in assay [3], in [4], in assay [5] and in assay [7] was “inactive” each time.

With `O=C1c2ccccc2C(=O)C1c1nc2ccccc2c(Br)c1O`, the Potency entry in assay [1], in assay [2], in assay [3], in assay [10], in assay [5] and in assay [7] was “inactive” in each case. The Potency entry in assay [9] was “inactive”.

In the case of `Oc1cc2c(cc1O)[C@H]1c3ccc(O)c(O)c3OC[C@@]1(O)C2`, the Potency result in [1], in assay [2], in assay [3] and in [7] was “inactive” throughout.

On to `CCC1NC(=O)c2cc(S(N)(=O)=O)c(Cl)cc2N1` (stereo not drawn), for which the Potency entry in assay [1], in assay [2], in [3], in assay [5], in [8] and in assay [9] was “inactive” in each case.

With `NC1[C@H]2CN(c3nc4c(cc3F)c(=O)c(C(=O)O)cn4-c3ccc(F)cc3F)C[C@@H]12` (stereo partly drawn), the Potency entry in assay [1], in assay [3], in assay [5] and in assay [7] was “inactive” in each case. The Potency in assay [2] was 29.8 µM (active).

Consider `CCc1ccccc1`, for which the Potency entry in assay [1], in assay [2], in [3], in assay [10], in assay [5] and in assay [8] was “inactive” each time. For the same compound, in assay [9], the Potency result was “inactive”.

On to `CC(C)(O)c1ccc(CNC(=O)c2cccnc2Oc2ccc3nonc3c2)cc1`, for which the Potency result in assay [1], in assay [2], in assay [3], in [10], in assay [5] and in assay [7] was “inactive” each time. Moreover, the Potency entry in assay [9] was “inactive”.

Turning to `CCCC(C(=O)OCCN(CC)CC)(c1ccccc1)c1ccccc1`, in [1], the Potency was 29.8 µM (active). The Potency result in assay [2], in assay [10], in [5], in assay [6] and in assay [8] was “inactive” in each case.

For `CCC(OCCCOC)OC(C)=O` (stereo not drawn), the Potency result in assay [1], in assay [2], in assay [3], in assay [10], in assay [5] and in assay [7] was “inactive” throughout. For the same compound, the Potency result in assay [9] is “inactive”.

In the case of `CCCCCCNC(=O)n1cc(F)c(=O)[nH]c1=O`, the Potency result in assay [1], in assay [2], in [3], in assay [10], in assay [7] and in assay [8] was “inactive” in each case. For the same compound, in assay [9], the Potency entry is “inactive”.

On to `Nc1nnc(-c2ccc([N+](=O)[O-])o2)o1`, for which the Potency result in assay [1], in assay [2], in [3], in assay [10], in [8] and in assay [9] was “inactive” each time.

Take `O=C(O)c1ccc(OCCCOc2ccc(C(=O)O)cc2)cc1`: the Potency result in [1], in assay [2], in assay [10], in assay [4], in assay [5] and in [6] was “inactive” throughout. For the same compound, the Potency result in [7] and in assay [9] was “inactive” throughout.

Turning to `Cc1ccc(C(C)(C)O)cc1`, the Potency entry in assay [1], in assay [2], in [3], in [10], in assay [5] and in assay [8] was “inactive” in each case.

Take `Cc1ccc2c(Br)cc(Br)c(O)c2n1`: the Potency result in [1], in [2], in [3], in assay [5], in assay [7] and in assay [8] was “inactive” in each case. Also, the Potency entry in assay [9] is “inactive”.

As to `CCOC(=O)/C=C/C(=O)OCC`, the Potency result in assay [1], in assay [2], in [3], in [10], in assay [5] and in assay [7] was “inactive” each time. Further, the Potency entry in assay [9] is “inactive”.

Take `C/C=C\C/C=C/CCCCCCCCOC(C)=O`: the Potency result in assay [1], in assay [2], in [3], in [6] and in assay [7] was “inactive” in each case.

Turning to `OCCOCC#CCOCCO`, the Potency result in assay [1], in assay [2], in [3], in assay [5] and in [8] was “inactive” in each case.

For the compound `O=Cc1c2ccccc2c(Cl)c2ccccc12`, the Potency result in assay [1], in assay [3], in assay [10], in [5], in assay [8] and in assay [9] was “inactive” in each case. Besides, the Potency in assay [2] is 10.7 µM (active).

Regarding `O=C1CCCCCCCCCCOCCCCO1`, the Potency result in [1], in assay [2], in assay [3], in assay [10], in assay [5] and in [7] was “inactive” each time. Moreover, the Potency entry in assay [9] is “inactive”.

For the compound `Nc1ncnc2c1ncn2[C@H]1CC[C@@H](CO)O1`, the Potency entry in assay [1], in assay [2], in [10], in [4], in [5] and in assay [6] was “inactive” each time. In addition, the Potency result in assay [7] and in assay [9] was “inactive” each time.

As for `CCCCCCCC/C=C\CCCCCCCCO`, the Potency result in assay [1], in assay [2], in assay [3], in assay [10], in assay [5] and in assay [8] was “inactive” throughout. Further, the Potency result in assay [9] was “inactive”.

For `Oc1c(I)cc(I)c2cccnc12`, the Potency result in assay [1], in assay [2], in assay [3], in assay [4], in assay [5] and in [7] was “inactive” throughout. For the same compound, in assay [8], the Potency entry is “inactive”. For the same compound, the Potency in assay [9] is 21.3 µM (active).

On to `CC1=C(Br)C(=O)C(Br)=C/C1=C(/c1ccccc1S(=O)(=O)O)c1cc(Br)c(O)c(Br)c1C`, for which the Potency result in assay [1], in assay [2], in assay [10], in assay [4], in assay [5] and in assay [6] was “inactive” in each case. Further, the Potency entry in [7] and in assay [8] was “inactive” in each case.

`CCOc1ccc(Cc2nccc3cc(OCC)c(OCC)cc23)cc1OCC`: the Potency entry in assay [1], in [2], in [3], in [7] and in assay [8] was “inactive” each time.

As to `COc1ccccc1Oc1c(NS(=O)(=O)c2ccc(C(C)(C)C)cc2)nc(-c2ncccn2)nc1OCCO`, the Potency result in assay [1], in assay [2], in [3], in [10], in assay [5] and in assay [7] was “inactive” each time. Besides, the Potency entry in assay [9] is “inactive”.

`CC(CO)CO`: the Potency result in assay [1], in assay [2], in assay [3], in [10], in assay [5] and in assay [8] was “inactive” throughout.

On to `CC(=O)[C@H]1[C@H](C#N)C[C@H]2[C@@H]3CC=C4C[C@@H](O)CC[C@]4(C)[C@H]3CC[C@@]21C`, for which the Potency entry in assay [1], in assay [2], in [10], in [4], in assay [5] and in [7] was “inactive” in each case.

On to `CCC1(CO)COCOC1`, for which the Potency entry in assay [1], in assay [2], in assay [10], in [5], in assay [7] and in assay [8] was “inactive” each time.
